PubChem BioAssay (NCATS)
Inconclusive results are not listed. Calls of active or inactive are those of the source. Calls follow the shape of the dose curve; as a rule, active = well fitted cell-killing curve with a large enough effect; inconclusive = small, poorly fitted or top-dose-only effect; inactive = flat fitted curve, though single readings scatter.

What was measured:
[1] = Cell Viability - LYMP2-013 (AID 970); also: series mostly up to about 92 µM; nearly all actives have a fitted effect of over 55% in size
How it was run: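 Cytotoxicity is scored as a concentration-dependent drop in intracellular ATP in human lymphoblastoid cells after 24 hr compound exposure at 37 C. ATP is quantified by luciferase luminescence, and AC50 values come from Hill-equation modeling.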

[2] = Cell Viability - LYMP2-015 (AID 971); also: nearly all actives have a fitted effect of over 55% in size
How it was run: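 Cells are seeded at 2500 per well and incubated 5 hr at 37 C. Compounds are added across a concentration series for 24 hr at 37 C. CellTiter-Glo is added, and luminescence is read after 30 min at room temperature.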

[3] = Cell Viability - LYMP2-017 (AID 972); also: series mostly up to about 92 µM; nearly all actives have a fitted effect of over 55% in size
How it was run: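 Cytotoxicity is scored as a concentration-dependent drop in cellular ATP in a human lymphoblastoid line after 24 hr treatment at 37 C. Values are AC50s from Hill-equation modelling.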

[4] = Cell Viability - LYMP2-019 (AID 973); also: nearly all actives have a fitted effect of over 55% in size
How it was run: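 Cytotoxicity is scored as a concentration-dependent drop in cellular ATP after cells (2500/well) receive compound for 24 hr at 37 C. Tetraoctylammonium bromide serves as positive control.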

[5] = Cell Viability - LYMP2-021 (AID 974)
How it was run: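 Loss of cellular ATP, measured with a luciferase-based CellTiter-Glo readout, serves as the toxicity signal in human lymphoblastoid cells treated for 24 hours at 37 C. Potency is reported as AC50 from a standard Hill model.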

[6] = Cell Viability - LYMP2-023 (AID 975)
How it was run: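 Steps: seed 2500 human lymphoblastoid cells per well, incubate 5 hr at 37 C, add compound for 24 hr at 37 C, add CellTiter-Glo, hold 30 min at room temperature, read luminescence. AC50 derived by Hill modelling.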

[7] = Cell Viability - LYMP2-025 (AID 976); also: series mostly up to about 92 µM
How it was run: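 Acute cytotoxicity is scored as a concentration-dependent fall in intracellular ATP, measured by luciferase luminescence, in human lymphoblastoid LYMP2-025 cells exposed to compound for 24 hours at 37 C. AC50 values come from standard Hill fits.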

[8] = Cell Viability - LYMP2-002 (AID 977);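 also: series mostly up to about 92 µM; compound exposure lasted 24 h at 37 °C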
How it was run: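 Human lymphoblastoid cells (2500/well) in complete medium were preincubated 5 hr at 37 C, then exposed to compounds for 24 hr at 37 C. Intracellular ATP was read by CellTiter-Glo luminescence; AC50 came from Hill-equation concentration-response fits.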

[9] = Cell Viability - LYMP2-006 (AID 978); also: series mostly up to about 92 µM; nearly all actives have a fitted effect of over 60% in size
How it was run: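 Human lymphoblastoid cells (LYMP2-006), 2500/well in complete medium, were treated with compound for 24 hr at 37 C. Cellular ATP was read by CellTiter-Glo luminescence after 30 min, and AC50 values came from Hill-equation fits of concentration-response data.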

[10] = Cell Viability - LYMP2-007 (AID 979);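 also: cells exposed to compound for 24 h before reading; nearly all actives have a fitted effect of over 60% in size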
How it was run: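 Cells are seeded at 2500 per well and rested 5 hr. Compounds are then added over a concentration series for 24 hr at 37 C. CellTiter-Glo is added for 30 min at room temperature before luminescence reading.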

[11] = Cell Viability - LYMP2-008 (AID 980); also: nearly all actives have a fitted effect of over 60% in size
How it was run: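 Cells seeded at 2500/well and rested 5 hr at 37 C; compounds added over a concentration range and incubated 24 hr at 37 C; CellTiter-Glo added, 30 min at room temperature; luminescence read and AC50 fitted with Hill model.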

[12] = Cell Viability - LYMP2-010 (AID 981); also: nearly all actives have a fitted effect of over 55% in size
How it was run: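 Steps: seed 2500 LYMP2-010 cells per well; incubate 5 hr at 37 C; add compound; incubate 24 hr at 37 C; add CellTiter-Glo, wait 30 min at room temperature; read luminescence. Concentration-response fitted to Hill equation for AC50.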

[13] = Cell Viability - LYMP2-012 (AID 982)
[14] = Cell Viability - LYMP2-014 (AID 983); also: series mostly up to about 92 µM; nearly all actives have a fitted effect of over 50% in size
How it was run: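 Cells are plated at 2500/well and left 5 hr at 37 C. Compounds are added across a concentration range and incubated 24 hr at 37 C in complete medium. CellTiter-Glo is added, and luminescence is read after 30 min at room temperature.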

[15] = Cell Viability - LYMP2-016 (AID 984); also: nearly all actives have a fitted effect of over 55% in size
How it was run: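 Human lymphoblastoid LYMP2-016 cells, 2500 per well, treated with compounds for 24 h at 37 C. Viability read as intracellular ATP by CellTiter-Glo luminescence after 30 min at room temperature; AC50 from Hill fits of concentration-response.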

[16] = Cell Viability - LYMP2-018 (AID 985); also: nearly all actives have a fitted effect of over 50% in size
How it was run: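 Seed 2500 lymphoblastoid cells per well, incubate 5 hr at 37 C, add compound and incubate 24 hr at 37 C, add CellTiter-Glo, wait 30 min at room temperature, then read luminescence.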

[17] = Cell Viability - LYMP2-020 (AID 986)
How it was run: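 Seed 2500 cells per well and incubate 5 hr at 37 C. Add compounds at a concentration series and incubate 24 hr at 37 C. Add CellTiter-Glo, wait 30 min at RT, read luminescence, and fit a Hill curve for AC50.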

[18] = Cell Viability - LYMP2-022 (AID 987); also: nearly all actives have a fitted effect of over 55% in size
How it was run: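 Cells were seeded at 2500 per well, rested 5 hr at 37 C, and treated with titrated compounds for 24 hr at 37 C. Cellular ATP was then quantified by luciferase luminescence, and AC50 values were derived from Hill-modelled concentration-response curves.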

[19] = Cell Viability - LYMP2-024 (AID 988); also: nearly all actives have a fitted effect of over 60% in size
How it was run: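 qHTS cytotoxicity, human lymphoblastoid line, complete medium; 24 h cpd treatment, 37 C; CellTiter-Glo ATP luminescence readout; tetraoctylammonium bromide positive control; AC50 via Hill fit.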

[20] = Cell Viability - LYMP2-026 (AID 989); also: nearly all actives have a fitted effect of over 50% in size
How it was run: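 Cells are seeded at 2500 per well and held 5 hr at 37 C. Compounds are added in concentration series for 24 hr, then CellTiter-Glo reagent is applied and luminescence read.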

Measured: outcome

COc1ccc(CCC(=O)c2c(O)cc(O[C@@H]3O[C@H](CO)[C@@H](O)[C@H](O)[C@H]3O[C@@H]3O[C@@H](C)[C@H](O)[C@@H](O)[C@H]3O)cc2O)cc1O
inactive: all assays above

C=C1C[C@]23C[C@@]1(O)CC[C@H]2[C@@]12C=C[C@H](O)[C@@](C)(C(=O)O1)[C@H]2[C@@H]3C(=O)O
not listed: [7]
inactive: all other assays above
